We go through 38 compounds from PubChem BioAssay (NCI).

Where “and” joins values, the source holds several entries; their conditions need not be identical. Equal entries are not always repeated. The panel holds about 79,000 compounds, 15% with a hit somewhere; the sample as a whole holds those more often. Unmarked numbers belong to inactive results. Calls of active or inactive are those of the source. Cut-off read from the data, not from the text of the source: active = growth inhibition above about 70%; inactive = the rest.

The first assay is described as follows: NCI Yeast Anticancer Drug Screen. Data for the rad50 strain (AID 155).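 Note: 0% = growth of vehicle-only cultures of the same strain.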 Particulars: S. cerevisiae rad50 strain growth inhibition; at 50.0 µM; stronger effect = higher value. In outline:
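Vehicle-treated cultures provide the reference for the growth inhibition reported for compound-exposed, repair-deficient yeast.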
In the case of `COc1cc2c(c(OC)c1OC)-c1ccc(SC)c(=O)cc1C(NC(=O)c1ccccc1)CC2` (stereo not given), the growth inhibition is 79.8% (active). On to `COc1cccc2c1C(=O)c1c(O)c3c(c(O)c1C2=O)C[C@@](O)(C(C)=O)C[C@@H]3OC1CC(O)C(O)C(C)O1` (stereo not given in full), for which the growth inhibition is 84.7% (active). The same measure, in the same setting: the figure for `CCCCCCCc1c(Cl)nc(Cl)nc1Cl` is 78.3% (active); for `O=C1/C(=C/c2ccc(Cl)cc2)CNC/C1=C\c1ccc(Cl)cc1` it is 76.7% (active) and 86.2% (active). Still for that read-out and setting: the figure for `O=C1C(Cl)=C(N2CCN(C3=C(Cl)C(=O)c4ccccc4C3=O)CC2)C(=O)c2ccccc21` is 84.4% (active); for `O=C1c2ccccc2-n2c1nc1ccccc1c2=O` it is 74% (active); for `Nc1ccc(Cn2ccc3c4c(N)nc(N)nc4ccc32)cc1` it is 33.7%. As for `Nc1nc(N)c2c(Cl)c(CNc3ccc(Cl)c(Cl)c3)ccc2n1`, the growth inhibition was 88.1% (active). Same read-out and setting: to `Cc1cc(NCCCCCCCNc2cc(C)nc3cc([N+](=O)[O-])ccc23)c2ccc([N+](=O)[O-])cc2n1` belongs 68.5%. Take `CCCCCCCCCCCCCCCCCC(=O)NCCO`: the growth inhibition is -12.3% and 16.8%.

Another assay can be described thus: NCI Yeast Anticancer Drug Screen. Data for the mec2-1 strain (AID 157). Particulars: S. cerevisiae mec2-1 strain, at 5.0 µM (retest, dose inferred, filed as 0.5), stronger effect = higher value. In short, it runs like this:
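mec2-1 yeast strain, carrying an alteration in DNA damage repair or cell cycle control, was exposed to compounds; growth inhibition was measured relative to vehicle-treated controls.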
Regarding `Oc1c(Cl)cc(Cl)cc1Cc1cc(Cl)cc(Cl)c1O`, the growth inhibition is 86% (active) and 85% (active). On the same count and under the same terms, the figure for `COc1cc(OC)c(OC)cc1/C=C\c1ccnc2ccccc12` is 13%. In the case of `CC(C)C1=CC23CCC4C(C)(C(=O)O)CCCC4(C)C2CC1C1C(=O)OC(=O)C13` (stereo not given), the growth inhibition is 96% (active). Same read-out and setting: to `CN(C)c1nc(N)c(C#N)c(C#N)c1C#N` belongs 21%.

Consider `C/C(=N\NC(=S)N1CCN(c2ccccn2)CC1)c1nccs1`, for which the growth inhibition is 43%.

`CCCCCCCCCCCCCCCCCCOCC(COP(=O)([O-])OCC[N+](C)(C)C)OC` (stereo not given): the growth inhibition was -4%.

With `COc1ccc2nc(C)cc(NCCCCCCCCCNc3cc(C)nc4ccc(OC)cc34)c2c1`, the growth inhibition is -30%. On the same count and under the same terms, to `CC1CC[P+](c2ccccc2)(c2ccccc2)c2c1ccc1ccccc21` (stereo not given) belongs 54%; to `CC(C)C1=C(O)C2=C(C(=O)C1=O)C1(C)CCCC(C)(C)C1CC2O` (stereo not given), 55%. Still for that read-out and setting: the figure for `CC(=O)[O-].[O-]c1c(Cl)cc(Cl)cc1/C=N/Nc1ccccn1.[Zn+2]` is 16%; for `O=C(c1ccccc1)C(c1ccccc1)C(O)c1ccc([N+](=O)[O-])cc1` (stereo not given) it is 13% and -8%; for `Clc1nc(Cl)c(Cl)c(Cl)n1` it is 23%. Still for that read-out and setting: the figure for `COc1cccc2c1C(=O)c1c(O)c3c(c(O)c1C2=O)C[C@@](O)(C(C)=O)C[C@@H]3OC1CC(N(C)C)C(O)C(C)O1` (stereo not given in full) is 98% (active); for `CN1C(c2ccccc2)CC(=NOCc2ccccc2)CC1c1ccccc1` (stereo not given) it is 94% (active); for `Cc1ccc(NCCN(C)C)c2c(=O)c3cc(O)ccc3sc12` it is 5%. For `N#CC1(C2SCCS2=O)C2=C(C(=O)c3ccccc3C2=O)N2CCCC21` (stereo not given), the growth inhibition was 14%. The same measure, in the same setting: the figure for `CCN(CC)CCC(=O)/C=C/c1ccccc1` is 27%; for `CC1(O)Cc2c(O)c3c(c(O)c2CC1O)C(=O)C=CC3=O` (stereo not given) it is 6%.

Regarding `Cc1ccc2c(c1)C1(C)OC(C=CC1=O)O2` (stereo not given), the growth inhibition is 97% (active). Regarding `Fc1cccc(CSC(=S)Nc2ccc(F)c(F)c2)c1`, the growth inhibition is 13%. The same measure, in the same setting: the figure for `CCN(CCO)CCNc1ccc(C)c2sc3ccccc3c(=O)c12` is 13%.

Consider `Cc1n(-c2ccccc2)c2c([n+]1Cc1ccc([N+](=O)[O-])cc1)C(=O)c1ccccc1C2=O`, for which the growth inhibition is -7%.

Regarding `CC(=O)OC1COC(n2c(N)c(C#N)c(-c3ccccc3)c(C#N)c2=S)C(OC(C)=O)C1OC(C)=O` (stereo not given), the growth inhibition was -12% and 1%.

`O=c1[nH]c2cc([N+](=O)[O-])ccc2nc1/C=C(\O)c1ccc([N+](=O)[O-])cc1`: the growth inhibition is -4%. The same measure, in the same setting: the figure for `Cc1n(Cc2ccccc2)c2c([n+]1C)C(=O)c1ccccc1C2=O` is 50%; for `CS(=O)(=O)OCCN(CCOS(C)(=O)=O)c1ccc(C=Nc2ccc(-c3csc(Cc4ccccc4)n3)cc2)c(Cl)c1` it is 7%. `CCCCCCCCCCS(=O)CC(CO)NC(=O)/C=C/c1c(C)[nH]c(=O)[nH]c1=O` (stereo not given): the growth inhibition is 20%. On the same count and under the same terms, to `C/C(=N\O)c1cc(Br)cc([N+](=O)[O-])c1O` belongs 7%; to `COc1cc2c(c(OC)c1OC)-c1ccc(SC)c(=O)cc1C(NC(=O)c1ccccc1)CC2` (stereo not given), -20%; to `COc1cccc2c1C(=O)c1c(O)c3c(c(O)c1C2=O)C[C@@](O)(C(C)=O)C[C@@H]3OC1CC(O)C(O)C(C)O1` (stereo not given in full), 21%.
